For one sequence, binding signal results are on record in article PMC7862700, “An all-to-all approach to the identification of sequence-specific readers for epigenetic DNA modifications on cytosine”.

Test in all cases: DAPPL (digital affinity profiling via proximity ligation, sequencing); 10 mM Tris-HCl pH 7.5, 50 mM NaCl, 1 mM DTT, 4% glycerol, room temperature, 30 min; GST-TFs on glutathione beads, 16-mer random dsDNA library, 0.1% formaldehyde crosslink after washing; high values mean tight binding
What all share (details): protein: recombinant; tags: N-terminal GST; dsDNA, one strand shown

For one assay, the target named is T1, ELK1 (Homo sapiens, UniProt P19419 1-428).
T1 sequence: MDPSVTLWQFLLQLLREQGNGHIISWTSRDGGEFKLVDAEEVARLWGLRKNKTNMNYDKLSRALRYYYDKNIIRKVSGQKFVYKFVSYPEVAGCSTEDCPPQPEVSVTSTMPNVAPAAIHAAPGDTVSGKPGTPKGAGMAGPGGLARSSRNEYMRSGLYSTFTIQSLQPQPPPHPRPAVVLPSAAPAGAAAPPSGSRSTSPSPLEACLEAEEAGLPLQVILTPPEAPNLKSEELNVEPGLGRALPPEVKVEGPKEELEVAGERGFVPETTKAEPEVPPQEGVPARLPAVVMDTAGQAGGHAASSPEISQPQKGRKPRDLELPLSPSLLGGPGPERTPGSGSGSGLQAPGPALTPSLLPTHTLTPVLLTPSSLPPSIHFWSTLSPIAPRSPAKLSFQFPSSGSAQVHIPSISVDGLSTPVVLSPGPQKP
Put shortly: (§1)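 Sequencing on an Illumina NextSeq500 followed washing, crosslinking with 0.1% formaldehyde, proximity ligation (BsaI/T4 ligase, 1 h, 37 °C) and PCR amplification of pools that had been incubated for 30 min at room temperature with 200 nmole of a random double-stranded 16-mer DNA library in Tris/NaCl/DTT/glycerol buffer. Each pool held DNA-barcoded human transcription factors, expressed in yeast as GST fusions and captured on glutathione beads, plus a tag-only sample. Binding signal is a hexamer's read frequency for a factor divided by its frequency in the tag-only sample.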

A further assay has as its target T2, GABPA (Homo sapiens, UniProt Q06546 1-454).
T2 sequence: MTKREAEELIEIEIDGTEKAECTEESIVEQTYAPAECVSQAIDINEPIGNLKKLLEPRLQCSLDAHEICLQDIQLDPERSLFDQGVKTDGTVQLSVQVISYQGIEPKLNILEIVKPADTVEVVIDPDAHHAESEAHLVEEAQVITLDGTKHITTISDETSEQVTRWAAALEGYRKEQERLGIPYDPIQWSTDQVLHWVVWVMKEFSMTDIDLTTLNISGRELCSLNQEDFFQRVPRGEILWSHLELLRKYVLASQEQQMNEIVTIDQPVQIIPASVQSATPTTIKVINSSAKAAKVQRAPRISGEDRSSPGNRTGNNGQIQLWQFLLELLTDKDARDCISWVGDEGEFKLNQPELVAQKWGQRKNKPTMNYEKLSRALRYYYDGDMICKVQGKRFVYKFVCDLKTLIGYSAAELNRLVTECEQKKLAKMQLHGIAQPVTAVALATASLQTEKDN
Put shortly: as §1

In the next assay the target is T3, ERG (Homo sapiens, UniProt P11308 1-479).
T3 sequence: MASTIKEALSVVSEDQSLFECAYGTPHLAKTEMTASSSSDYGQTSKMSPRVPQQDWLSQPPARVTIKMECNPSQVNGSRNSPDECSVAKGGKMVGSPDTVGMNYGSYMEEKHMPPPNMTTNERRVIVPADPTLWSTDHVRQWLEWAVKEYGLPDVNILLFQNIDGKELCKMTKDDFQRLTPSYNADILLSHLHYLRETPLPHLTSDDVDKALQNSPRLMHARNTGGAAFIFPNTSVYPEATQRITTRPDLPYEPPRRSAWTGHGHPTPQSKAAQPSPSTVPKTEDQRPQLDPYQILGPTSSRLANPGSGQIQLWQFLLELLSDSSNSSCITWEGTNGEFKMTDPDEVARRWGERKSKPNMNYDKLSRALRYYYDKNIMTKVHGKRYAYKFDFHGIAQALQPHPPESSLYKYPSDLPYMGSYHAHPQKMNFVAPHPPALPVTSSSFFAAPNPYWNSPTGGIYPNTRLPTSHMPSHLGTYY
A digest of the protocol:
as §1

A further assay deals with ELF1 (Homo sapiens, UniProt P32519 1-619). Put shortly:
as §1

The target in another assay is T4, EHF (Homo sapiens, UniProt Q9NZC4 1-300).
T4 sequence: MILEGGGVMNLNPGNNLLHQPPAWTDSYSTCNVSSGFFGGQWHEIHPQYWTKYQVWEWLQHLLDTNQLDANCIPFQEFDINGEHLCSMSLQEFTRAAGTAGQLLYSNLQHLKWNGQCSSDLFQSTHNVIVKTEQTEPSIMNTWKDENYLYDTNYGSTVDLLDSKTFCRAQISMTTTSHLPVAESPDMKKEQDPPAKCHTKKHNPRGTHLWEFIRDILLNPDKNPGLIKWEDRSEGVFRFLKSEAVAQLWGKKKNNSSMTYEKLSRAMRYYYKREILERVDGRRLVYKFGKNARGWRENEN
A digest of the protocol: as §1

A further assay has as its target SPIB (Homo sapiens, UniProt Q01892 1-262). Put shortly: as §1
In a further assay the target is T5, ELK3 (Homo sapiens, UniProt P41970 1-407).
T5 sequence: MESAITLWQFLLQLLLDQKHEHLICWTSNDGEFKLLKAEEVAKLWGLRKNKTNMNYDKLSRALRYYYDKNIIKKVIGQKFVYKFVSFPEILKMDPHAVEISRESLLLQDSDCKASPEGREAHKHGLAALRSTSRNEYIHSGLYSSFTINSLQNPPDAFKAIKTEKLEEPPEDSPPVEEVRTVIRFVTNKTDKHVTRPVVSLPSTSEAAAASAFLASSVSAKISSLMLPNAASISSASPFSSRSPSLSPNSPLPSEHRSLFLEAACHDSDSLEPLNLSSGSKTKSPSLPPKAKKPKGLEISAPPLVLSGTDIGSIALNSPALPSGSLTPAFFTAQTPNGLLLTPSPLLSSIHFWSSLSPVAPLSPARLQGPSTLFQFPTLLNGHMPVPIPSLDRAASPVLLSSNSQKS
A digest of the protocol: as §1

Another assay has as its target T6, SPIC (Homo sapiens, UniProt Q8N5J4 1-248).
T6 sequence: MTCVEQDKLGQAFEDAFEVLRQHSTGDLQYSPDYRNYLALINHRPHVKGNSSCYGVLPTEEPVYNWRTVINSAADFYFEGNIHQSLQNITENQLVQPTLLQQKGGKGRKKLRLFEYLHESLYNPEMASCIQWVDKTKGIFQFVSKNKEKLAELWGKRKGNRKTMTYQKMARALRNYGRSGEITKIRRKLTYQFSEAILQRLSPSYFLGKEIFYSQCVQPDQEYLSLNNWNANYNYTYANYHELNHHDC
A digest of the protocol:
as §1

A further assay concerns the target ELF4 (Homo sapiens, UniProt Q99607 1-663). Put shortly:
as §1

Chain of SPIB (Q01892 whole entry): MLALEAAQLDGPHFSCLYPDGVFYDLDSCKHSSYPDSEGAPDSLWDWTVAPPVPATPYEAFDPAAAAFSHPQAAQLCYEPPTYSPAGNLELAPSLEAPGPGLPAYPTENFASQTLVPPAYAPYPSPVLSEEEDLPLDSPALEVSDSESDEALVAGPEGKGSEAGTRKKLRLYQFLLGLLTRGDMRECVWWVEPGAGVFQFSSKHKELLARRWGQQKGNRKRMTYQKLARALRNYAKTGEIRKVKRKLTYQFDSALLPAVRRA
Chain of ELF1 (P32519 whole entry): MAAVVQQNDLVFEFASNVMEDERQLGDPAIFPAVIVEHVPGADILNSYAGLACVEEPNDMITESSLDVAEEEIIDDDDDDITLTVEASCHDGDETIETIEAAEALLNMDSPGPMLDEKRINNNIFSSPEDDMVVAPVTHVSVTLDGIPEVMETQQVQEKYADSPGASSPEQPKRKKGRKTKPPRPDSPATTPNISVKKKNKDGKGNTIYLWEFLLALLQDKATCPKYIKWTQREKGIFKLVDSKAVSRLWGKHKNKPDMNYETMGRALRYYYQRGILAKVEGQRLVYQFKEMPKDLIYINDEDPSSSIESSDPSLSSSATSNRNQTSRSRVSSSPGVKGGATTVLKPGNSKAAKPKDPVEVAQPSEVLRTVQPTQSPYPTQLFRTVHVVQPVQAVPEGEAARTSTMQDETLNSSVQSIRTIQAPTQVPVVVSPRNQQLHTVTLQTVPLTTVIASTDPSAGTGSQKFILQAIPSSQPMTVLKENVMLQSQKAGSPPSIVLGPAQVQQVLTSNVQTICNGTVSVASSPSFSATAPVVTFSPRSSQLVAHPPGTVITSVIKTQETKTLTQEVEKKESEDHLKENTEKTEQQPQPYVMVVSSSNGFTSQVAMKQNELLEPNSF
Chain of ELF4 (Q99607 whole entry): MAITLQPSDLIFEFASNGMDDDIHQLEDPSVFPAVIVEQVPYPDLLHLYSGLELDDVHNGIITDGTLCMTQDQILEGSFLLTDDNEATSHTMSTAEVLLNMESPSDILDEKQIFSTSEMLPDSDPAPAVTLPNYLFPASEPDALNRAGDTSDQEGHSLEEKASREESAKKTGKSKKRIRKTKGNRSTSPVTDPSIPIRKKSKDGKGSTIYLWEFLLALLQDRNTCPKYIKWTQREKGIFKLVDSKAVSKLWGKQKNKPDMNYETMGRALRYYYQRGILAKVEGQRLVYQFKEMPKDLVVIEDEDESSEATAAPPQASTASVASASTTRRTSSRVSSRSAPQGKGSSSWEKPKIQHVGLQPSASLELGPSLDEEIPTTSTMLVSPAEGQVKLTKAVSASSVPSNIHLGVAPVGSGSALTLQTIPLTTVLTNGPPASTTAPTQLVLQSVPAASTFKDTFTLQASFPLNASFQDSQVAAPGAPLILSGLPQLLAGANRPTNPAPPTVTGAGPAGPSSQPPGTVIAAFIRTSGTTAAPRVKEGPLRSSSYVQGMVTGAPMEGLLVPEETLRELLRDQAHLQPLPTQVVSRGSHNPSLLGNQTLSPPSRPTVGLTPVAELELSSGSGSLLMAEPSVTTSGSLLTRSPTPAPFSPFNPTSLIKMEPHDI

On to TGATTA, for which the binding signal in the assay with ELK1 was 1.17 fold enrichment (6-mer frequency, TF over GST control); with GABPA, 1.1 fold enrichment (6-mer frequency, TF over GST control); in the assay with ERG, 1.02 fold enrichment (6-mer frequency, TF over GST control); in the assay with ELF1, 1.09 fold enrichment (6-mer frequency, TF over GST control); with EHF, 1.11 fold enrichment (6-mer frequency, TF over GST control); in the assay with SPIB it was 1.07 fold enrichment (6-mer frequency, TF over GST control). Also, the binding signal is 1.07 fold enrichment (6-mer frequency, TF over GST control) in the assay with ELK3; 1.17 fold enrichment (6-mer frequency, TF over GST control) with SPIC; 1.07 fold enrichment (6-mer frequency, TF over GST control) in the assay with ELF4.
